Assay results published in PubChem BioAssay (NCATS).
Values joined by “and” are separate entries in the source; they are usually repeats but may differ in a detail not shown here. Equal values may be shown once. Results filed as inconclusive are left out. Active and inactive are the calls of the source. Unless noted, calls follow the shape of the dose curve; as a rule, active = well fitted curve in the direction sought with a large enough effect; inconclusive = small, poorly fitted or top-dose-only effect, or another doubt; inactive = no such curve, though single readings can be large; an effect the other way counts as inactive or inconclusive.

Columns and labels:
[1] = molecular target: Cytochrome P450 1A2 (Homo sapiens) (UniProt P05177); assay: p450-cyp1a2 (AID 410; calls by dose curve; also: potency is read from the fitted curve at half-maximal effect;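 as to activity change, negative = inhibition: -100% = full effect of reference inhibitor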); conditions: recombinant CYP1A2, luciferin-ME demethylation, luminescence; series mostly up to 57 µM
Procedure, shortened: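 Luminescent demethylation readout: Luciferin-ME (100uM, equal to Km) turned over by 20nM CYP1A2 for 60 min at room temperature after NADPH regeneration addition, following 10 min compound preincubation. Normalization used 57 uM furafylline as full inhibition.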

[2] = molecular target: Glucocorticoid receptor (Homo sapiens) (UniProt P04150); assay: GR-GFP Redistribution (AID 450;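 active = compounds whose dose series gives a full or clear partial fitted curve of increased nuclear translocation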; also: potency is read from the fitted curve at half-maximal effect); conditions: U2OS GR-GFP nuclear translocation, laser cytometry, 2 h
[3] = molecular target: Glucocorticoid receptor (Homo sapiens) (UniProt P04150); assay: GR-EFC Redistribution (AID 451; calls by dose curve; also: potency is read from the fitted curve at half-maximal effect); conditions: CHO-K1 GR-EFC translocation, beta-gal luminescence, 2 h
Procedure, shortened: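 Translocation of GR-ED fusion to nuclear EA restores b-gal, read by luminescence after 1 h room-temperature detection. Engineered CHO-K1 biosensor cells, 1,000/well, exposed 2 h at 37 C to titrations up to 46 uM final.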

[4] = molecular target: Cytochrome P450 3A4 (Homo sapiens) (UniProt P08684); assay: qHTS Assay for Activators of Cytochrome P450 3A4 (AID 885); conditions: recombinant CYP3A4, Luciferin-PPXE luminescence, 60 min; series mostly up to 57.1 µM; also: nearly all actives have a fitted effect of over 65% in size
Procedure, shortened: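 Human CYP3A4 dealkylates Luciferin-PPXE to luciferin, which luciferase detection converts to light. Substrate was at its KM (25uM), buffer 200mM KPO4, reaction 60 min at RT.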

[5] = molecular target: Ubiquitin carboxyl-terminal hydrolase 1 (Homo sapiens) (UniProt O94782); assay: Inhibitors of USP1/UAF1: Pilot qHTS (AID 504865); conditions: purified USP1/UAF1, Ub-rhodamine cleavage fluorescence; series mostly up to 114 µM; also: nearly all actives have a fitted effect of over 35% in size; also: potency is read from the fitted curve at half-maximal effect
Procedure, shortened: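 Deubiquitinase activity followed as kinetic rhodamine fluorescence release from 150 nM Ub-Rho. 1 nM USP1/UAF1 with compound, after 15 min room-temperature preincubation, in HEPES pH 7.8 buffer containing TCEP, EDTA, BSA and Tween-20.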

[6] = molecular target: DNA dC->dU-editing enzyme APOBEC-3G (Homo sapiens) (UniProt Q9HC16); assay: qHTS for inhibitors of Vif-A3G interactions: Validation (AID 588379); conditions: Vif-A3G protein interaction assay; series mostly up to 46.1 µM; also: 0% is about no effect
Procedure, shortened: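 Yellow fluorescence (Ex 488, Em 500-530) of Vif-coexpressing HeLa A3G-eYFP cells, scanned by Acumen cytometer, reports blocked A3G degradation. Cells plated at 700/well overnight at 37 deg C before compound addition, then a further overnight compound incubation at 37 deg C.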

[7] = test system: Zika virus NS2B-NS3 protease; assay: Primary screen GU AMC qHTS for Zika virus inhibitors (AID 1347154); conditions: Zika NS2B-NS3 unlinked protease, AMC fluorogenic substrate; series mostly up to 54.1 µM;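 also: 0% = no-inhibitor control and -100% = no-enzyme control; nearly all actives have a fitted effect of over 70% in size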
Procedure, shortened: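 Fluorogenic AMC-substrate cleavage by noncovalent NS2B-NS3 protease complex (25 nM, pH 8.0 Tris buffer with Tween 20) followed for 15 minutes at room temperature (~20% conversion). Percent inhibition from ex340/em450 signal change, fitted by 4-parameter Hill equation.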

[8] = Primary qHTS for small molecule stabilizers of the endoplasmic reticulum resident proteome: Secreted ER Calcium Modulated Protein (SERCaMP) assay (AID 1508630); conditions: SH-SY5Y GLuc-SERCaMP (Gaussia luciferase released on ER calcium loss) secretion, thapsigargin, luminescence; series mostly up to 38.4 µM; also: % is scaled to controls: 0 for no effect and ±100 for the full control effect
Procedure, shortened: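 The SH-SY5Y reporter protocol was run at 3 concentrations up to 38.3 uM (primary) or 11 concentrations (follow-up): 16 h compound, 100 nM thapsigargin for 4 h, then extracellular luciferase luminescence.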

[9] = molecular target: Rap guanine nucleotide exchange factor 3 (Homo sapiens) (UniProt O95398); assay: Confirmatory qHTS for agonist of cAMP-regulated guanine nucleotide exchange factor 3 (EPAC1) (AID 1645881); conditions: EPAC1 Rap1B BODIPY-GDP exchange fluorescence, 100% = cAMP control response; series mostly up to 154 µM;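 also: EPAC1 catalysed release of BODIPY-GDP from Rap1B seen as fluorescence loss; nearly all actives have a fitted effect of over 75% in size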
[10] = molecular target: Cytochrome P450 3A4 (Homo sapiens) (UniProt P08684); assay: qHTS Assay for Inhibitors and Substrates of Cytochrome P450 3A4 (AID 884); conditions: recombinant CYP3A4, Luciferin-PPXE luminescence; series mostly up to 57.1 µM; also: potency is read from the fitted curve at half-maximal effect; nearly all actives have a fitted effect of over 50% in size
Procedure, shortened: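 Luminescent readout of luciferin produced by CYP3A4 (20 nM) dealkylation of Luciferin-PPXE, 25 uM (its KM). NADPH-driven reaction ran 60 min at RT after 10 min compound preincubation; data scaled to 57 uM ketoconazole as 100% inhibition.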

[11] = AP1 Signaling Pathway (AID 357; active = well fitted curve in either direction with a large enough effect, not every such curve was filed as active;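 also: ME-180 reporter cells stimulated with EGF at its EC50 level; % is scaled to controls: 0 for no effect and ±100 for the full control effect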); conditions: ME-180 AP-1-bla reporter, EGF-induced, beta-lactamase ratio, 5 h
Procedure, shortened: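 A ratiometric CCF4 readout (405 nm excitation; 460 and 530 nm emission) quantified AP-1-driven beta-lactamase in ME-180 cells after 5 h with compound and EC50 EGF; AC50 values were derived for activators and inhibitors.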

[12] = NFAT Signaling Pathway (AID 444; active = well fitted curve in either direction with a large enough effect, not every such curve was filed as active;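 also: carbachol stimulus at about its EC50 of 1 µM final; % is scaled to controls: 0 for no effect and ±100 for the full control effect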); conditions: Jurkat NFAT-bla M1, carbachol, beta-lactamase ratio, 5 h
Procedure, shortened: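 Read-out: CCF4 FRET ratio (460 nm/530 nm) after 1 h RT dye loading, used for %activity and AC50 from titration series. Cells: Jurkat NFAT-β-lactamase/M1 line, treated with compound plus 1 uM carbachol for 5 h, 37 °C.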

[13] = Stat Signaling Pathway (AID 446; active = well fitted curve in either direction with a large enough effect, not every such curve was filed as active;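 also: ME-180 cervical cancer cells given 40 pM IL-6 alongside compound; SIE-controlled beta-lactamase reporter measured as 460/530 nm FRET emission ratio; % is scaled to controls: 0 for no effect and ±100 for the full control effect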); conditions: ME-180 (cervical carcinoma) SIE beta-lactamase reporter, IL-6 stimulated, 5 h
Procedure, shortened: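 Normalization used AC90 stimulation (300 pM IL-6) and AC90 inhibition (125 nM pan-JAK inhibitor at 40 pM IL-6). The underlying signal is SIE-driven beta-lactamase in ME-180 cells after 5 h IL-6 exposure with compound.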

[14] = molecular target: Mitogen-activated protein kinase 10 (Mus musculus) (UniProt Q61831); assay: JNK3 AlphaScreen Assay (AID 530; active = well fitted curve in either direction with a large enough effect, not every such curve was filed as active); conditions: JNK3 lysate, c-Jun phosphorylation; series mostly up to 57.1 µM
Procedure, shortened: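 qHTS titrations with 15 min compound pre-incubation before adding ATP (10 uM final). Read-out: AlphaScreen of Ser73-phosphorylated biotin-GST-cJun using HepG2 lysate JNK3 activated by IL-1β and TNFα.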

[15] = molecular target: 3',5'-cyclic-AMP phosphodiesterase 4B (Homo sapiens) (UniProt Q07343); assay: qHTS Assay for Inhibitors of PDE-IV (AID 607; active = well fitted activation curve with a large enough effect in the main read-out, with a control signal flat, not every such curve was filed as active; also: % of control where 0% means no effect); conditions: HEK293 ACTOne CNG channel cells, membrane potential fluorescence; series mostly up to 22.9 µM
Procedure, shortened: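 HEK293 ACTOne cells with CNG channel (1000/well), endogenous PDE4; membrane potential dye, compounds up to 22.9 uM final. Fluorescence Ex 535/Em 590; RO 20-1724 (100 uM final) as reference.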

[16] = molecular target: Guanine nucleotide-binding protein G(i) subunit alpha-1 (Homo sapiens) (UniProt P63096); assay: qHTS Assay for Inhibitors of RGS12 GoLoco Motif Activity (Green Fluorophore) (AID 879); conditions: Galphai1/FITC-RGS12 GoLoco peptide, fluorescence polarization; series mostly up to 57.1 µM;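 also: 0% = labeled peptide with Gαi1 and full inhibition = labeled peptide alone without protein; negative values mean loss of peptide binding seen as reduced polarization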
Procedure, shortened: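 A drop in FITC polarization marked displacement of the FITC-tagged RGS12 GoLoco peptide (10 nM) from Gαi1 (50 nM). Compounds were incubated 10 min at room temperature in Tris pH 7.5 buffer containing 150 mM NaCl, 0.1 mM GDP and 0.05% NP40; unlabeled peptide titration served as control.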

[17] = molecular target: Cytochrome P450 2C9 (Homo sapiens) (UniProt P11712); assay: qHTS Assay for Inhibitors and Substrates of Cytochrome P450 2C9 (AID 883); conditions: recombinant CYP2C9, luciferin-H luminescence, 60 min; series mostly up to 57.1 µM; also: potency is read from the fitted curve at half-maximal effect; nearly all actives have a fitted effect of over 60% in size
Procedure, shortened: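 Turnover of Luciferin-H (100uM, KM) by 10nM human CYP2C9 was measured over 60 min at 37C with NADPH regeneration; inhibitors and some substrates reduce luminescence. Data normalized to sulphaphenazole 57uM.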

[18] = molecular target: Cytochrome P450 2D6 (Homo sapiens) (UniProt P10635); assay: qHTS Assay for Inhibitors and Substrates of Cytochrome P450 2D6 (AID 891); conditions: recombinant CYP2D6, luciferin-ME EGE luminescence; series mostly up to 57.1 µM; also: nearly all actives have a fitted effect of over 60% in size; also: potency is read from the fitted curve at half-maximal effect
Procedure, shortened: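 Luminescent read-out of luciferin formed by 5 nM human CYP2D6 demethylating 30 uM Luciferin-ME EGE (Km level) over 60 min at room temperature after NADPH regeneration addition. Data normalized to full inhibition by 1.43 uM quinidine.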

[19] = molecular target: Cytochrome P450 2C19 (Homo sapiens) (UniProt P33261); assay: qHTS Assay for Inhibitors and Substrates of Cytochrome P450 2C19 (AID 899); conditions: recombinant CYP2C19, luciferin-H EGE luminescence; series mostly up to 57.1 µM; also: potency is read from the fitted curve at half-maximal effect; nearly all actives have a fitted effect of over 60% in size
Procedure, shortened: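 Reactions contain 5nM enzyme, 10uM Luciferin-H EGE (KM) and 50mM KPO4; compound preincubates 10 min at 37C, NADPH regeneration starts turnover for 60 min. Luminescence after detection reagent gives activity.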

Sequence of Ubiquitin carboxyl-terminal hydrolase 1 (Homo sapiens) (O94782 whole entry, looked up): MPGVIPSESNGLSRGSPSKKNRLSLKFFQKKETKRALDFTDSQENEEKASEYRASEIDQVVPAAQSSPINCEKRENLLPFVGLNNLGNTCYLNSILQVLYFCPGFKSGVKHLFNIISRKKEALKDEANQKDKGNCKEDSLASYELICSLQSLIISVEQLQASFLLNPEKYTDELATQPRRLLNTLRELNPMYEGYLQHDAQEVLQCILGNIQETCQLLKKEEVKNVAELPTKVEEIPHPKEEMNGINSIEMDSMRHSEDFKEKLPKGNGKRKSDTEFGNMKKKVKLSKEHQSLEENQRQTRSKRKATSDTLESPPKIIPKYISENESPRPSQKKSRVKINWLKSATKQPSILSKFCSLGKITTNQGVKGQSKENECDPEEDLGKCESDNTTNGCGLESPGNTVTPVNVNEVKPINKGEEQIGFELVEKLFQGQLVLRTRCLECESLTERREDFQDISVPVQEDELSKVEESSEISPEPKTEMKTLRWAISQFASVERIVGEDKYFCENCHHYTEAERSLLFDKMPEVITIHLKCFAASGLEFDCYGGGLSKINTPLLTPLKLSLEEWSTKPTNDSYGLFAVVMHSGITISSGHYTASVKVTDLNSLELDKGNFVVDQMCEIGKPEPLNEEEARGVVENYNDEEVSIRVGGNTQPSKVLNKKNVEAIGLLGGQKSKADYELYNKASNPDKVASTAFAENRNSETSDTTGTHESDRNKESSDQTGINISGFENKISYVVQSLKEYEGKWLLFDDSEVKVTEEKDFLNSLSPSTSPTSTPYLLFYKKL
Sequence of Rap guanine nucleotide exchange factor 3 (Homo sapiens) (O95398 whole entry, looked up): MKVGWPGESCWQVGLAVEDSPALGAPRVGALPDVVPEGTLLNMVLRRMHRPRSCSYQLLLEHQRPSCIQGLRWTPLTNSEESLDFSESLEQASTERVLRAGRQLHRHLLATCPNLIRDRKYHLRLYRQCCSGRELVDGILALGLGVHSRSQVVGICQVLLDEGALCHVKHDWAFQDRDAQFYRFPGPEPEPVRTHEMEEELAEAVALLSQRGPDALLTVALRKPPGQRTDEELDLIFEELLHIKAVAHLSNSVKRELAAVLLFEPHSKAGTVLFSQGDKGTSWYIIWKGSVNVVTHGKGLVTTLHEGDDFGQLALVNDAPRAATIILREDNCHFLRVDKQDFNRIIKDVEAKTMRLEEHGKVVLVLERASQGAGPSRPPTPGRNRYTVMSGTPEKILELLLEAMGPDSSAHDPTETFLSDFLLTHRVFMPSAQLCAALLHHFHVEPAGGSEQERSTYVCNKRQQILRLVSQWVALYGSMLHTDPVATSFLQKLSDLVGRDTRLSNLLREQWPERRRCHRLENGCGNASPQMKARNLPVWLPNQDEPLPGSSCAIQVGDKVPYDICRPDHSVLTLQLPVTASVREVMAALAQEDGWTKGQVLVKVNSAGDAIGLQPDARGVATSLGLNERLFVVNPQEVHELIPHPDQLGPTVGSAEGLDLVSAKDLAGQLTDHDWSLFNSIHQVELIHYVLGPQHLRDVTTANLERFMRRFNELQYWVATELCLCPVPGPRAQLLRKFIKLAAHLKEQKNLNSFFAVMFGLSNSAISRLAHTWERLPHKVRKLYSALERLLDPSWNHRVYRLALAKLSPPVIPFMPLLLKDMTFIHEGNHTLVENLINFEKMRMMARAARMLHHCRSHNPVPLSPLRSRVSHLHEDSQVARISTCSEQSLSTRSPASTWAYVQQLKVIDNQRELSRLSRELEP
Sequence of Cytochrome P450 2C9 (Homo sapiens) (P11712 whole entry, looked up): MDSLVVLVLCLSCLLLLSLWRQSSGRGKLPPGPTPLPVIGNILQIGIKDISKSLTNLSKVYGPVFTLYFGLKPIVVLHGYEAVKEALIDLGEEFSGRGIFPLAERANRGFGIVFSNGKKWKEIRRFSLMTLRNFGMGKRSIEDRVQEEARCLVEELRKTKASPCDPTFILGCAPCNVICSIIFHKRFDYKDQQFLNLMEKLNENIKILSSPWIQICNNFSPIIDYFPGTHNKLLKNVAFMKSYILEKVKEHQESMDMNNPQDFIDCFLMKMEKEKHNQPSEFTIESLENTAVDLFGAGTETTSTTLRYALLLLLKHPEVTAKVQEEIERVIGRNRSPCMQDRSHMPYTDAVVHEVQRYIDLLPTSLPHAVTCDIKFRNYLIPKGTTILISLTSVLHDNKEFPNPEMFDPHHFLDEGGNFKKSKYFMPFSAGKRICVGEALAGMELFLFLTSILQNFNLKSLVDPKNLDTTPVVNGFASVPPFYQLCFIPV
Sequence of Glucocorticoid receptor (Homo sapiens) (P04150 whole entry, looked up, the tested form may be a part): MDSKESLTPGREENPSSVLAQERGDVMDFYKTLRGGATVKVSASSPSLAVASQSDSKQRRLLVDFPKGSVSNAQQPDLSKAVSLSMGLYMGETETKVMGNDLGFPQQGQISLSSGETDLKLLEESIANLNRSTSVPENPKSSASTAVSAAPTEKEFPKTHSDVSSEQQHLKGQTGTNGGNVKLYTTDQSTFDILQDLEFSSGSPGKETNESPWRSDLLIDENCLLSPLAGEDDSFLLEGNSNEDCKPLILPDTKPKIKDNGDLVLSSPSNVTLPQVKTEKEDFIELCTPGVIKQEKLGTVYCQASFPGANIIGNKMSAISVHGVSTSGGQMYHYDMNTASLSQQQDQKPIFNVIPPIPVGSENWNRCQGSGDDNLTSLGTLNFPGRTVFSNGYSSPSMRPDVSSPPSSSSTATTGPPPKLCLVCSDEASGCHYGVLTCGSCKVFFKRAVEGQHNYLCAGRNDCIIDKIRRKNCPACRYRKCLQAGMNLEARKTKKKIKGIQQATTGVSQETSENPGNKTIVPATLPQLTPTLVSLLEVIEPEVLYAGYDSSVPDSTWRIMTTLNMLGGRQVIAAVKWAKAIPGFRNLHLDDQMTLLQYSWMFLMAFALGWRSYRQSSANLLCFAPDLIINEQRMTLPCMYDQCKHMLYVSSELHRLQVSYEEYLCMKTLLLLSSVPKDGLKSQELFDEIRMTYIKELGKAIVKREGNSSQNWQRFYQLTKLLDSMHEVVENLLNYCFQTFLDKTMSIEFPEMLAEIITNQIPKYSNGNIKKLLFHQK
Sequence of Cytochrome P450 3A4 (Homo sapiens) (P08684 whole entry, looked up): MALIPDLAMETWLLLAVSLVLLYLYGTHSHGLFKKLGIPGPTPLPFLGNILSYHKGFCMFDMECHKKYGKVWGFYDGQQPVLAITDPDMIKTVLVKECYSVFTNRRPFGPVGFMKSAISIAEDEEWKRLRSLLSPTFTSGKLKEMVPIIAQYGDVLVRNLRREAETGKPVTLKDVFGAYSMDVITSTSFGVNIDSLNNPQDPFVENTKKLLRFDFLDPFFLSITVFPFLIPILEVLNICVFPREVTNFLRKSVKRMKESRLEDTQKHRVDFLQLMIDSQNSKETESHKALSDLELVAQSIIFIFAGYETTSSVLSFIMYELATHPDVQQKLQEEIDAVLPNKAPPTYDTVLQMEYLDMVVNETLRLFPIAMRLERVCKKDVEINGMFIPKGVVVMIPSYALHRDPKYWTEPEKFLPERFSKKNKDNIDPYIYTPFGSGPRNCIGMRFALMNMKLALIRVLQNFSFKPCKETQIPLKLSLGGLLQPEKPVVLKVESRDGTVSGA
Sequence of DNA dC->dU-editing enzyme APOBEC-3G (Homo sapiens) (Q9HC16 whole entry, looked up): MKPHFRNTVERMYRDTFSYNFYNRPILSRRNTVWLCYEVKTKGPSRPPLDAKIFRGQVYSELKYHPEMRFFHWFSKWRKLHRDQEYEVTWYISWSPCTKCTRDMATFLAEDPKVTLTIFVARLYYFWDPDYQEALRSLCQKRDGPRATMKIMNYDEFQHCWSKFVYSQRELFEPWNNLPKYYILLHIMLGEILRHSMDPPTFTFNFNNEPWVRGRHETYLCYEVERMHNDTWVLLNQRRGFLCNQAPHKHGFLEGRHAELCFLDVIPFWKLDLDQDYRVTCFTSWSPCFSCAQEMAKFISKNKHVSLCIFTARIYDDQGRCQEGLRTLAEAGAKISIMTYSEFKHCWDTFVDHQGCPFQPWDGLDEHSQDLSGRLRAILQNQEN
Sequence of 3',5'-cyclic-AMP phosphodiesterase 4B (Homo sapiens) (Q07343 whole entry, looked up): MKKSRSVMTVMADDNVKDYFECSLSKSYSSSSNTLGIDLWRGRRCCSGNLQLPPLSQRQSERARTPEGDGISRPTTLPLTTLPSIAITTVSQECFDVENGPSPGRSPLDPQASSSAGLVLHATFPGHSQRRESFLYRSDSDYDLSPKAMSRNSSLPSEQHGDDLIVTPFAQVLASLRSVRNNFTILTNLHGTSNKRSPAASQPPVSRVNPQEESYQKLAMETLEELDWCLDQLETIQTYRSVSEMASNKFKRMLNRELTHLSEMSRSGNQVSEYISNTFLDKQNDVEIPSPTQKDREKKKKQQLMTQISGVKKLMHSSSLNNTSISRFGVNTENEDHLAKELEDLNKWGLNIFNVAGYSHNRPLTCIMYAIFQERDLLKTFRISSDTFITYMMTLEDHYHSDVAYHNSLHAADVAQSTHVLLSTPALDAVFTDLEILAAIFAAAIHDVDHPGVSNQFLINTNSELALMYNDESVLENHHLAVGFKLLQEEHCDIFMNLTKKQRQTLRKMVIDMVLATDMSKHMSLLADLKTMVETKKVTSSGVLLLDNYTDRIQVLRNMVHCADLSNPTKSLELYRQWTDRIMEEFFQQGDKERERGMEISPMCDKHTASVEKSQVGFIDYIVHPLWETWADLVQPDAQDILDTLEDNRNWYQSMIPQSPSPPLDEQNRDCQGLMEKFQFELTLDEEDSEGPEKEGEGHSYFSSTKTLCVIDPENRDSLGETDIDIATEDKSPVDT
Sequence of Guanine nucleotide-binding protein G(i) subunit alpha-1 (Homo sapiens) (P63096 whole entry, looked up): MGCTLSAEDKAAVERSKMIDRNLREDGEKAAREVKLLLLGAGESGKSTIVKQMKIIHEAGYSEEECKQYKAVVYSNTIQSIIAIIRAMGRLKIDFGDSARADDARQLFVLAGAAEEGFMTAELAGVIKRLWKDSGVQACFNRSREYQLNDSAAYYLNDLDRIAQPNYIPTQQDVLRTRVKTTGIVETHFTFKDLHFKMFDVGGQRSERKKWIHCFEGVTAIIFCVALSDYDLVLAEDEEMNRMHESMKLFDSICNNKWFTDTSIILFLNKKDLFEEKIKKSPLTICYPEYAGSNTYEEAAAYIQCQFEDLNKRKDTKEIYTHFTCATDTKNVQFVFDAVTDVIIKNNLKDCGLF

Cc1sc(N)c(C(=O)c2cccc(C(F)(F)F)c2)c1C
inactive: Potency [2] > 46 µM | Potency [3] > 46 µM | Potency [4] | Potency [6] | Potency [7] | Potency [8] | outcome [9]
active: Potency [1] 15.8 µM | Potency [5] 50.1 µM

CC/C=C\C/C=C\C/C=C\C/C=C\C/C=C\CCCCCC(=O)O
inactive: activity change, negative = inhibition [7] -1.57% [at 6.83 µM] | activity change, negative = inhibition [8] -17.3% [at 3.88 µM]

N[C@H](Cc1ccccc1)C(=O)O
inactive: Potency [7] | Potency [8]

Fc1ccc(-c2nc3n(c2-c2ccncc2)CCS3)cc1
active: Potency [10] 15.8 µM
inactive: Potency [4] | Potency [7] | Potency [8]

NC(N)=NN=Cc1c(Cl)cccc1Cl
inactive: activity change, negative = inhibition ([11]; at 17.2 µM (top of the series)) -2.9% | activity change, negative = inhibition ([11]; at 38 µM (top of the series)) 4.65% | activity change, negative = inhibition ([12]; at 17.2 µM (top of the series)) -0.975% | activity change, negative = inhibition ([12]; at 38 µM (top of the series)) -1.48% | activity, negative = inhibition ([13]; at 17.2 µM (top of the series)) 9.46% | activity, negative = inhibition ([13]; at 38 µM (top of the series)) -0.683% | Potency [14] | Potency [15] | outcome [16] | Potency [5] | Potency [6] | Potency [7] | Potency [8]

CCCCC[C@H](O)CC(=O)CCc1ccc(O)c(OC)c1
inactive: Potency [7] | Potency [8]

COC(=O)C1=C(C)NC(C)=C([N+](=O)[O-])[C@@H]1c1ccccc1C(F)(F)F
active: Potency [1] 39.8 µM | Potency [17] 158 nM | Potency [18] 6.31 µM | Potency [19] 126 nM
inactive: Potency [3] > 46 µM | Potency [4] | Potency [6] | Potency [7] | Potency [8] | outcome [9]

COC(=O)C1=C(C)NC(C)=C([N+](=O)[O-])[C@H]1c1ccccc1C(F)(F)F
active: Potency [17] 15.8 µM and 2 µM | Potency [10] 12.6 µM | Potency [19] 1.26 µM and 158 nM
inactive: activity change, negative = inhibition ([11]; at 38 µM (top of the series)) -27.8% | activity change, negative = inhibition ([12]; at 38 µM (top of the series)) -15.3% | activity, negative = inhibition ([13]; at 38 µM (top of the series)) 13.2% | Potency [2] > 46 µM | Potency [3] > 46 µM | Potency [14] | Potency [15] | outcome [16] | Potency [4] | Potency [18] | Potency [6] | Potency [7] | Potency [8] | outcome [9]

Cc1ccc(-c2nn(C(C)(C)C)c3ncnc(N)c23)cc1
inactive: Potency [7] | Potency [8]

COc1cc([C@@H]2c3cc4c(cc3C(O[C@@H]3O[C@@H]5CO[C@@H](c6cccs6)OC5[C@H](O)[C@H]3O)C3COC(=O)[C@@H]32)OCO4)cc(OC)c1O (some centres not stated)
inactive: Potency [7] | Potency [8]

OCCOCCN1CCN(Cc2cccc(Oc3ccccc3)c2)CC1
inactive: Potency [7] | Potency [8]

CC[C@H](C)C(=O)O[C@H]1CCC=C2C=C[C@H](C)[C@H](CC[C@@H]3C[C@H](O)CC(=O)O3)[C@H]21
inactive: Potency [2] > 46 µM | Potency [3] > 46 µM | Potency [14] | outcome [16] | Potency [4] | Potency [6] | Potency [7] | Potency [8] | outcome [9]
active: Potency [1] 31.6 µM

CC(C)(C)n1nc(-c2ccc(Cl)cc2)c2c(N)ncnc21
inactive: Potency [7] | Potency [8]

CN[C@@H]1[C@H](O)[C@H](O[C@@H]2[C@H](O)[C@@H](O[C@H]3O[C@H]([C@@H](C)NC)CC[C@H]3N)[C@@H](N)C[C@H]2N)OC[C@]1(C)O
inactive: Potency [7] | Potency [8]

COc1ccc2[nH]c(-c3ccccc3)c(CCNC(C)=O)c2c1
inactive: Potency [2] > 46 µM | Potency [3] > 46 µM | Potency [14] | Potency [15] | Potency [4] | Potency [6] | Potency [7] | Potency [8] | outcome [9]
active: Potency [1] 1.26 µM | Potency [19] 7940 nM

CC(C)NC[C@@H](O)COc1ccc(COCCOC(C)C)cc1
inactive: activity change, negative = inhibition ([11]; at 17.2 µM (top of the series)) -0.912% | Potency [1] | activity change, negative = inhibition ([12]; at 17.2 µM (top of the series)) 3.53% | activity, negative = inhibition ([13]; at 17.2 µM (top of the series)) 15.4% | Potency [2] > 20.6 µM and > 46 µM | Potency [3] > 20.6 µM and > 46 µM | Potency [14] | Potency [15] | Potency [5] | Potency [6] | Potency [7] | Potency [8]
